From PubChem BioAssay
Shown are actives, neighbours in structure and some others; about 5.7% of the full set was active somewhere.
JMJD2E inh – blocks human JMJD2E demethylase activity; Potency, µM (highest dose often 57.1 µM), for inactives: at the highest dose activity change, negative = inhibition, hits mostly inhibitors; hit rate 1.6% among 230,000; JMJD2E catalytic domain, FDH-coupled NADH fluorescence (FDH is formaldehyde dehydrogenase); B2RXH2; AID 2147; active means well fitted inhibition curve with a large enough effect, not every such curve was filed as active; inconclusive means small, poorly fitted or top-dose-only effect, or another doubt; inactive means no such curve, though single readings can be large or run the other way;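 further: potency means the concentration at half of the fitted maximal effect; 0% = wells with enzyme and -100% = buffer wells without enzyme; nearly all actives have a fitted effect of over 50% in size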
JMJD2A Tudor inh – inhibitors of human JMJD2A Tudor domain. O75164. AlphaScreen JMJD2A-Tudor / H3K4me3 peptide binding. Potency, µM (doses to about 114 µM), without a hit: at the highest dose activity change, negative = inhibition, usual class: inhibitors. hit rate 4.4% among 390,000; further: potency means the concentration at half of the fitted maximal effect; on the % scale 0 is the no-effect control and ±100 the full control effect; nearly all actives have a fitted effect of over 50% in size
BAZ2B block – BAZ2B (human) inhibition. Potency, µM (series often up to 114 µM), inactives show at the highest dose activity change, negative = inhibition, usual class: inhibitors. AlphaScreen BAZ2B-H3K14Ac peptide displacement. hit rate 4.4% among 360,000. AID 504333. Q9UIF8; further: potency means the concentration at half of the fitted maximal effect; on the % scale 0 is the no-effect control and ±100 the full control effect; nearly all actives have a fitted effect of over 60% in size
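BAZ2B 50 nM plus b-H3(5-23)K14Ac 50 nM, PBS pH 7.4/0.01% Tween-20, 30 min RT; compound added (max 110 uM), 30 min RT; streptavidin donor/Ni-chelate acceptor beads 10 ug/mL final, 20 min dark; AlphaScreen read.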
L3MBTL1 inh – L3MBTL1 (human) inhibition; hit rate 0.66% among 230,000; Potency, µM (doses to about 57.1 µM), inactives show top-dose activity, negative = inhibition, usual class: inhibitors; AlphaScreen L3MBTL1–H3K9me1 peptide binding; Q9Y468; AID 485360; further: potency means the concentration at half of the fitted maximal effect; on the % scale 0 is the no-effect control and ±100 the full control effect; nearly all actives have a fitted effect of over 60% in size
Target sequence (Q9Y468 whole entry, looked up): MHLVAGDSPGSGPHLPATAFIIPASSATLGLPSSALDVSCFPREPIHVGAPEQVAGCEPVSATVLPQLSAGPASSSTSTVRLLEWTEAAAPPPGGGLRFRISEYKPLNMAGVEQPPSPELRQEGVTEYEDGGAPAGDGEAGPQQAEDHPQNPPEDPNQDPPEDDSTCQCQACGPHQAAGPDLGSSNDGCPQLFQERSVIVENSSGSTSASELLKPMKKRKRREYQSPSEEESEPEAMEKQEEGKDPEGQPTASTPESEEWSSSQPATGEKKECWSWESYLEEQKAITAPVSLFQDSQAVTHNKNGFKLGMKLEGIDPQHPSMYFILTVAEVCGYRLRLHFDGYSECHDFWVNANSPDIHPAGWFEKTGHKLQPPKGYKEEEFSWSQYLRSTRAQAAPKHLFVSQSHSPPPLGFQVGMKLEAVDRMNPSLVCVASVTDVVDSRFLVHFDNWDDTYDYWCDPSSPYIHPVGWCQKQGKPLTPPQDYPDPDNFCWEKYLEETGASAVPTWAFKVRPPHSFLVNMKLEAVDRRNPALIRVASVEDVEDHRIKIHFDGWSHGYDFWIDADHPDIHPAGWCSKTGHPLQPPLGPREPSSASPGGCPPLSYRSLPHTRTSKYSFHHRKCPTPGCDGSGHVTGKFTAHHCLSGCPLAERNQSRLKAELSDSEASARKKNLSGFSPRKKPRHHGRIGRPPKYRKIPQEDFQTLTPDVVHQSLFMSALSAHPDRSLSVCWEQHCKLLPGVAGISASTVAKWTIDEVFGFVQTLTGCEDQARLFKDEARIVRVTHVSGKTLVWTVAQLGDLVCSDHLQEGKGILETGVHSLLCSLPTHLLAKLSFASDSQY
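AlphaScreen assay: L3MBTL1 (50 nM final) was preincubated 30 min at room temperature with biotinylated H3(1-15)K9me1 peptide (75 nM final), then 30 min with library compounds; streptavidin donor and nickel chelate acceptor beads (10 ug/mL final) added, 30 min dark.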
HP1b binding inh – blocks HP1-beta chromodomain binding to methylated histone tails. AlphaScreen HP1-beta / biotin-H3K9me3 peptide binding. P83916. hit rate 0.56% among 390,000. Potency, µM (doses to about 114 µM), without a hit: at the top dose activity change, negative = inhibition, most hits filed as inhibitors; further: potency means the concentration at half of the fitted maximal effect; nearly all actives have a fitted effect of over 70% in size
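Compound inhibition of the preformed complex between 50 nM HP1-beta and 50 nM biotinylated H3K9me3 peptide was read by AlphaScreen. Buffer was PBS pH 7.4 with 0.01% Tween-20. Incubations ran 30 min at room temperature, with 10 ug/mL donor/acceptor beads.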
PI5P4K alpha inh – PI5P4K alpha (human) kinase inhibition | P48426 | PI5P4Kalpha enzyme, ADP-Glo luminescence, 60 min; active compounds read low | max response, % | hit rate 1.2% among 330,000 | AID 652105; active means max response of -50% or lower; inconclusive means between -30% and -50%; inactive means -30% or higher; further: value at the top dose of about 77 µM; on the % scale 0 is the no-effect control and ±100 the full control effect
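Controls without substrate or without enzyme flank wells where PI5P4Kalpha converts substrate using 5 microM ATP (final). Incubation lasts 60 minutes at room temperature; ADP formed is read by ADP-Glo luminescence.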
Starred values were filed as active, the others as inactive; ? = inconclusive; · = not tested or not shown; ! = a repeat was not active; [ ] = dose if it differs, or a comment. Unless noted, the call rests on the fitted dose curve; in most records, active means well fitted inhibition curve with a large enough effect; inconclusive means small, poorly fitted or top-dose-only effect; inactive means no such curve, though single readings can be large or run the other way.

SMILES	JMJD2E inh	JMJD2A Tudor inh	BAZ2B block	L3MBTL1 inh	HP1b binding inh	PI5P4K alpha inh
c1cncc(-c2nc3ccccn3c2Nc2ccc3c(c2)OCCO3)c1	-21%	?	?	·	-10%	3
COc1ccccc1N1CCN(Cc2nc(-c3cc(OC)c(OC)c(OC)c3)no2)CC1	·	-24%	?	·	29%	·
Cc1cc(C)cc(NC(=O)C(=O)NCC(c2cccnc2)N2CCc3ccccc32)c1 (configuration not stated)	·	-6%	2%	·	17%	·
COc1cc2c(cc1OC)C1=NC(=O)CN1C(SCc1ccc(C)cc1)=N2	?	-13%[57.1 µM]	79µM*	0%	14%	-7
C#CCOCCOCCOCCNc1nc(OC)nc(N2CCN(C(=O)[C@H](CCC(=O)O)n3cc(C(N)CO)nn3)CC2)n1 (some centres not stated)	·	79µM*	79µM*	-12%	-12%	2
CCOC(=O)c1ccc(NC(=O)C(Cc2ccccc2)NS(=O)(=O)c2ccc(Br)s2)cc1 (configuration not stated)	·	-12%	-20%	·	26%	·
Cc1cccc(C(=O)OCC(=O)N2CC(C)OC(C)C2)c1C (configuration not stated)	·	-13%	-3%	·	20%	1
CN(CC(=O)Nc1ccc(N2CCOCC2)cc1)C(=O)CC(c1ccccc1)c1ccccc1	8%	-26%	?	·	3%	1
CCCCN(CC)C(=O)Nc1ccc2c(c1)N(C)C(=O)c1ccccc1S2	·	?	?	·	-15%	·
Cc1ccc(C)c(N2CCN(C(=O)c3cnn(-c4ccccc4Cl)c3C3CCN(C(=O)OC(C)(C)C)CC3)CC2)c1	·	-24%	1%[57.1 µM]	·	13%	·
N#Cc1ccc(C=NN2CCCCCC2)cc1	·	35µM*	·	·	?	4
CCOC(=O)c1c(C)[nH]c(C)c1S(=O)(=O)N1CCCC(C(=O)Nc2ccc(OC)c(OC)c2)C1 (configuration not stated)	·	-18%	1%	·	15%	·
O=[N+]([O-])c1cc(-n2cnnn2)ccc1N1CCC(Cc2ccccc2)CC1	6%	10µM*	28µM*	?	-42%	·
COc1ccc(-c2sc3ccc(N4CCOCC4)cc3c2C#CC(C)(C)O)cc1	·	?	50µM*	0%	27%	32
CCc1nnc(NC(=O)CSc2nc3c([nH]c4ccccc43)c(=O)n2-c2ccc(F)cc2)s1	·	5%	1%	·	10%[57 µM]	·
CN(C)CC(C)(C)CNC(=O)C1CCN(Cc2ccccc2O)CC1	?	6.3µM*	56µM*	-8%	?	-5
CCN1C(=O)c2ccccc2Sc2ccc(NC(=O)Nc3cc(C)cc(C)c3)cc21	·	-5%	-4%	·	20%	·
O=[N+]([O-])c1ccc(-c2csc(Nc3ccccc3)[n+]2Cc2ccccc2)cc1	-9%	18µM*	40µM*	-17%	16µM*	5
CC(NC(=O)CN(C)CC(=O)Nc1ccccc1Br)c1ccccc1 (configuration not stated)	·	28µM*	32µM*	2%	-6%	0
Cc1c(NC(=O)C(C)OC(=O)c2c3c(nc4ccccc24)CCC3)c(=O)n(-c2ccccc2)n1C (configuration not stated)	-3%	?	50µM*	?	9%	?
Cc1ccc(/C=C2\SC(=S)N(C3CCS(=O)(=O)C3)C2=O)cc1 (configuration not stated)	2%	-6%	-11%	·	16%	1
Cc1ccc(/C=C/C(=O)N2CCN(c3ncccn3)CC2)o1	?	28µM*	-8%	-19%	?	?
COc1cccc([C@@H]2Oc3ccc(Br)cc3C(=O)[C@H]2OC(=O)NS(=O)(=O)c2ccc(C)cc2)c1	3%	·	·	·	·	·
Cc1ccccc1N(C)S(=O)(=O)c1nnc(NC(=O)c2ccccc2F)s1	·	45µM*!	14µM*!	·	32%	-18
COc1ccc(CCNc2nc3ccccc3n3cnnc23)cc1OC	?	-9%	-2%	9%	29%	-4
SMILES	JMJD2E inh	JMJD2A Tudor inh	BAZ2B block	L3MBTL1 inh	HP1b binding inh	PI5P4K alpha inh
Cc1nc2ccc(C(=O)N/N=C/c3cc([N+](=O)[O-])ccc3O)cc2[nH]1	35µM*	56µM*	35µM*	-22%	56%	-26
c1coc(CNc2nc(-c3cccs3)cs2)c1	-27%	?	45µM*	28µM*	-32%	2
COCCN1CCn2c(nc3cc(Nc4nnc(C)c5ccccc45)ccc32)C1	?	89µM*	?	·	34%	-6
CCOc1ccccc1C(O)C1=CC(=O)c2ccccc2C1=O (configuration not stated)	·	25µM*	·	·	-21%	?
Cc1ccc(CCNC(=O)C2CC(=O)N(CCc3ccc(C)cc3)C2)cc1 (configuration not stated)	·	-22%	2%	·	11%	·
S=c1[nH]nc(COc2ccc(Cl)cc2)n1Cc1ccco1	-12%	?	?	·	?	-13
CCn1c2ccccc2c2cc(CN3CCN(S(=O)(=O)CC)CC3)ccc21	?	·	20µM*	-10%	·	·
CCOc1cccc(-c2nn(-c3ccccc3)cc2/C=C(/C#N)C(=O)NCCCn2ccnc2)c1	?	?	35µM*	?	?	1
CCc1cccc(NC(=O)Cn2c(=O)n(CC3CCC(C(=O)NCCc4ccccc4)CC3)c(=O)c3ccccc32)c1 (configuration not stated)	·	-12%	-6%	·	30%	·
Cc1cc2nc(-c3ccc(SCC(=O)N4CCN(C(=O)c5ccco5)CC4)nc3)[nH]c2cc1C	?	?	-2%	32µM*	-5%	·
S=C(NN=C(C1CC1)C1CC1)Nc1ccccc1	-3%	50µM*	-6%	-4%	-10%	-13
N#C/C(C(=O)Nc1ccc(Cl)cc1)=C(/S)Nc1ccccc1	·	20µM*	20µM*	·	?	-87*
CCN(CC)S(=O)(=O)c1ccc2nc(NC(=O)c3cccnc3)sc2c1	·	-9%	3%	·	8%[57 µM]	·
O=C(COC(=O)c1ccccn1)c1ccc([N+](=O)[O-])cc1	·	25µM*	11µM*	·	29%	?
COc1ccccc1-c1cn(-c2ccccc2)c(=S)[nH]1	·	-34%	-28%	·	30%	-7
CCCS(=O)(=O)N1CCN(CC2CC=CCC2)CC1 (configuration not stated)	?	0.89µM*	56µM*	5%	-55%	·
N[C@H](C(=O)O)[C@@H]1[C@@H](C(=O)O)C1(F)F	16µM*	·	·	·	·	·
COc1ccc(COC(=O)c2cccc(S(=O)(=O)N3CCCC3)c2)cc1F	·	10%	-1%	·	51%	5
Cc1ccc(-c2nc(C)c(CCNC(=O)c3cccs3)s2)cc1	·	-24%	-15%	·	16%[57 µM]	·
Cc1nc2cccnc2n1-c1cccc(C(=O)NCc2cccc(Cl)c2)c1	·	-8%	-11%	·	10%	·
O=C(CNC(=O)c1ccncc1)OC(C(=O)Nc1cc(C(F)(F)F)ccc1Cl)c1ccccc1 (configuration not stated)	·	-19%	·	·	·	·
